The antibiotic and cytotoxicity screens of Wong et al. (2023)
In all, about 39,000 compounds went through this assay and about 1,500 (3.8%) were called active. The sample holds actives, similar compounds and a random draw of the others, so the mix is not that of the screen.

Each compound was assayed on HSkMC (human skeletal muscle cells) (assay: cytotoxicity call (relative viability < 0.9)). Conditions: 10 µM.

Row | SMILES | cytotoxicity call
1 | C[C@@H]1CCCCO[C@@H](CN(C)C(=O)C2CCCCC2)[C@H](C)CN([C@@H](C)CO)C(=O)c2cc(NC(=O)Nc3ccc(C(F)(F)F)cc3)ccc2O1 | inactive
2 | CC(C)[Si](C#CCCCC#N)(O[C@H](c1ccccc1)c1cn(Cc2cccc(Cl)c2)nn1)C(C)C | inactive
3 | C[C@@H]1CN([C@@H](C)CO)C(=O)c2cccc(NC(=O)Nc3ccc(C(F)(F)F)cc3)c2O[C@H]1CN(C)C(=O)Nc1ccc2c(c1)OCO2 | inactive
4 | C[C@H]1CN([C@@H](C)CO)C(=O)c2cc(NC(=O)Cc3ccccc3)ccc2O[C@H]1CN(C)Cc1ccc(C(F)(F)F)cc1 | inactive
5 | C[C@H]1CN([C@@H](C)CO)C(=O)Cc2cc(NC(=O)Nc3ccc(F)cc3)ccc2O[C@H]1CN(C)Cc1ccc(Oc2ccccc2)cc1 | active
6 | C[C@@H]1CCCCO[C@H](CN(C)CC2CC2)[C@@H](C)CN([C@H](C)CO)C(=O)c2cc(NC(=O)CCC(F)(F)F)ccc2O1 | inactive
7 | C[C@@H]1CCCCO[C@H](CN(C)CC2CCCCC2)[C@H](C)CN([C@@H](C)CO)C(=O)c2cc(NC(=O)Nc3ccc(C(F)(F)F)cc3)ccc2O1 | active
8 | COc1nc(N)nc2c1ncn2[C@@H]1O[C@H](CO)[C@@H](O)[C@@H]1O | inactive
9 | COC(=O)[C@H](Cc1ccccc1)N1CC2=C[C@@H](C3CC3)n3c(=O)n(C)c(=O)n3[C@H]2[C@@H]1[C@@H](O)CCn1cc(-c2cccc(/C=C/C(=O)NO)c2)nn1 | inactive
10 | COc1ccc(CN(C)C[C@H]2Oc3c(NS(C)(=O)=O)cccc3C(=O)N([C@H](C)CO)C[C@H]2C)cc1 | inactive
11 | C[C@@H]1CCCCO[C@H](CN(C)Cc2ccc(Cl)c(Cl)c2)[C@@H](C)CN([C@H](C)CO)C(=O)c2cc(NS(=O)(=O)c3ccc(F)cc3)ccc2O1 | inactive
12 | C[C@H]1CN([C@@H](C)CO)C(=O)c2cc(NC(=O)Cc3cn(C)c4ccccc34)ccc2O[C@H]1CN(C)Cc1ccc(C(=O)Nc2ccccc2N)cc1 | inactive
13 | Cc1noc(C)c1NC(=O)Nc1ccc2c(c1)C(=O)N([C@H](C)CO)C[C@@H](C)[C@H](CN(C)CC1CC1)OCCCC[C@@H](C)O2 | inactive
14 | C[C@H](CO)N1C[C@H](C)[C@H](CN(C)S(=O)(=O)c2ccc(F)cc2)Oc2c(NC(=O)Nc3cccc4ccccc34)cccc2C1=O | active
15 | COCCN1CCC(N(Cc2ccc(-c3ccc(C(F)(F)F)cc3)cc2)C(=O)Cn2c(SCc3cccc(F)c3F)cc(=O)c3ccccc32)CC1 | active
16 | COc1ccc([Si](C)(C)[C@@H]2[C@@H](CCn3cc([C@H](O)c4ccccc4)nn3)O[C@]3(C(=O)N(Cc4cccc(N5CCOC5=O)c4)c4ccccc43)[C@H]2C)cc1 | inactive
17 | COc1ccc(NC(=O)Nc2ccc3c(c2)C(=O)N([C@H](C)CO)C[C@H](C)[C@@H](CN(C)C(=O)NC2CCCCC2)OCCCC[C@@H](C)O3)cc1 | inactive
18 | COCCOC(=O)C1=C(C)NC(C)=C(C(=O)OCC=Cc2ccccc2)C1c1cccc([N+](=O)[O-])c1 (centres undefined) | inactive
19 | C=CCNC(=O)[C@@H]1[C@H]2C(=O)O[C@H](c3ccccc3)[C@H](c3ccccc3)N2[C@H](c2ccc(O)cc2)[C@@]12C(=O)N(C(=O)OCCOC)c1ccc(C#Cc3ccc(OC)cc3)cc12 | inactive
20 | O=C1CN(S(=O)(=O)Cc2ccccc2)C[C@@H]2[C@@H](c3ccc(C#Cc4ccc(F)cc4)cc3)[C@H](CO)N12 | inactive

Row | SMILES | cytotoxicity call
21 | C[C@@H]1CN([C@@H](C)CO)C(=O)c2cc(NC(=O)Nc3cccc4ccccc34)ccc2O[C@@H](C)CCCCO[C@@H]1CN(C)Cc1ccc2c(c1)OCO2 | inactive
22 | COc1ccc(NC(=O)N(C)C[C@@H]2Oc3ncc(C#CCN(C)C)cc3C(=O)N([C@H](C)CO)C[C@@H]2C)cc1 | inactive
23 | COc1cccc(CNC(=O)C[C@H]2C=C[C@H](NC(=O)C3CCOCC3)[C@H](CO)O2)c1 | inactive
24 | C[C@@H]1CCCCO[C@H](CN(C)C(=O)c2ccncc2)[C@H](C)CN([C@H](C)CO)C(=O)c2cc(NC(=O)C3CCCCC3)ccc2O1 | inactive
25 | C[C@@H]1CN([C@H](C)CO)C(=O)c2cccc(NC(=O)c3ccc(-c4nccs4)cc3)c2O[C@@H]1CN(C)Cc1ccc(Cl)c(Cl)c1 | inactive
26 | C[C@H]1CN([C@@H](C)CO)C(=O)c2cc(NC(=O)Nc3ccc4c(c3)OCO4)ccc2O[C@@H]1CN(C)Cc1ccc(Cl)c(Cl)c1 | inactive
27 | COc1ccc(NC(=O)Nc2cccc3c2O[C@@H](CN(C)Cc2ccc(C(F)(F)F)cc2)[C@H](C)CN([C@H](C)CO)C3=O)cc1 | inactive
28 | C[C@@H]1CN([C@@H](C)CO)C(=O)c2cccc(NC(=O)Nc3ccc4c(c3)OCO4)c2O[C@H]1CN(C)S(C)(=O)=O | inactive
29 | O=C1CN(S(=O)(=O)Cc2ccccc2)C[C@H]2[C@@H](c3ccc(C#Cc4cccc(F)c4)cc3)[C@H](CO)N12 | inactive
30 | COc1cccc(NC(=O)N2C[C@@H](O)COC[C@@H]3O[C@@H](CC(=O)NCc4ccccc4F)CC[C@H]32)c1 | inactive
31 | CCOC(=O)c1c(CN2CCN(c3ccccc3)CC2)n(-c2ccccc2)c2cc(Br)c(OC)cc12 | inactive
32 | CC(=O)O[C@H](C[C@H](O)C(C)(O)CCC=C(C)C)/C(C)=C/COC[C@@H](O)[C@@H](O)[C@@H](O)[C@@H](O)CO (some centres undefined) | inactive
33 | C[C@H](CO)N1C[C@H](C)[C@H](CN(C)CC2CC2)Oc2c(NS(=O)(=O)c3ccccc3)cccc2C1=O | inactive
34 | C[C@H](CO)N1C[C@H](C)[C@H](CN(C)C(=O)NC2CCCCC2)OCc2ccccc2-c2c(n(C)c3ccccc23)C1=O | inactive
35 | Cc1noc(C)c1NC(=O)Nc1ccc2c(c1)C(=O)N([C@H](C)CO)C[C@H](C)[C@H](CN(C)Cc1ccc3c(c1)OCO3)OCCCC[C@H](C)O2 | inactive
36 | Cc1ccc2sc(N(CCCN(C)C)C(=O)c3ccc(S(=O)(=O)N(C)C4CCCCC4)cc3)nc2c1C | active
37 | COc1ccc2c3c([nH]c2c1)[C@@H](CO)N(C[C@]13CCN(CC1)CC1CCCCC1)C(=O)Nc1cccc(c1)F | active
38 | C[C@@H]1CN([C@@H](C)CO)C(=O)c2cccc(NC(=O)c3nc4ccccc4s3)c2O[C@H]1CN(C)C(=O)Nc1ccc(C(F)(F)F)cc1 | inactive
39 | COc1ccc(NC(=O)N(C)C[C@H]2OCCCC[C@H](C)Oc3ccc(NC(=O)c4ccncc4)cc3C(=O)N([C@H](C)CO)C[C@@H]2C)cc1 | inactive
